# Laboratory results as given in PubChem BioAssay AID1159580 (chemical genetic matrix, 2015).
# Where “and” joins values, the source holds several entries; their conditions need not be identical. Equal values may be shown once. Among all 5,500 compounds or so, about 2,000 (36%) were called active. About 18% were inconclusive and are not listed. Some of the results follow. A number with no mark means an inactive call. Cut-off read from the data, not from the text of the source: active = normalized growth mostly below about 0.91 (no sharp cut-off); inconclusive = no clear call, values can overlap the other calls; inactive = mostly above about 0.92.
# Test: chemical genetic growth profiling, strain panel (AID 1159580);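 note: tested at 20 µM; growth read once vehicle control cultures reached saturation at 30 °C; 1 = growth at the plate median or of vehicle wells; lower values mean less growth of the strain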
# Details: growth OD
structure (smiles),measurement,setting,value
CNCCC=C1c2ccccc2CCc2ccccc21,normalized growth,"S. cerevisiae deletion strains, locus YJR075W, strain HOC1, active compounds read low",1.02 and 0.976
same,normalized growth,"S. cerevisiae deletion strains, locus YKL009W, strain mrt4, active compounds read low",1.01
same,normalized growth,"S. cerevisiae deletion strains, locus YKL068W, active compounds read low",1
same,normalized growth,"S. cerevisiae deletion strains, locus YKL085W, strain MDH1 (second series), active compounds read low",1
same,normalized growth,"S. cerevisiae deletion strains, locus YKL085W, strain MDH1, active compounds read low",1
same,normalized growth,"S. cerevisiae deletion strains, locus YKL160W, strain elf1, active compounds read low",0.943
same,normalized growth,"S. cerevisiae deletion strains, locus YKL190W, strain CNB1, active compounds read low",1.01
same,normalized growth,"S. cerevisiae deletion strains, locus YKR001C, strain vps1, active compounds read low",1.06
same,normalized growth,"S. cerevisiae deletion strains, locus YKR026C, strain gcn3, active compounds read low",0.975
same,normalized growth,"S. cerevisiae deletion strains, locus YKR091W, strain srl3, active compounds read low",0.973
same,normalized growth,"S. cerevisiae deletion strains, locus YLL001W, strain dnm1, active compounds read low",0.988
same,normalized growth,"S. cerevisiae deletion strains, locus YLL026W, active compounds read low",0.978
same,normalized growth,"S. cerevisiae deletion strains, locus YLL041C, strain sdh2, active compounds read low",0.985
same,normalized growth,"S. cerevisiae deletion strains, locus YLR027C, strain aat2, active compounds read low",0.967
same,normalized growth,"S. cerevisiae deletion strains, locus YLR039C, strain RIC1, active compounds read low",1.1
same,normalized growth,"S. cerevisiae deletion strains, locus YLR058C, strain SHM2, active compounds read low",1.02
same,normalized growth,"S. cerevisiae deletion strains, locus YLR102C, strain apc9, active compounds read low",1.01
same,normalized growth,"S. cerevisiae deletion strains, locus YLR113W, strain HOG1, active compounds read low",1
same,normalized growth,"S. cerevisiae deletion strains, locus YLR221C, strain rsa3, active compounds read low",0.991
same,normalized growth,"S. cerevisiae deletion strains, locus YLR258W, strain gsy2, active compounds read low",0.957
same,normalized growth,"S. cerevisiae deletion strains, locus YLR262C, strain YPT6 (second series), active compounds read low",1.01
same,normalized growth,"S. cerevisiae deletion strains, locus YLR262C, strain YPT6, active compounds read low",1.13
same,normalized growth,"S. cerevisiae deletion strains, locus YLR268W, strain sec22, active compounds read low",1.08
same,normalized growth,"S. cerevisiae deletion strains, locus YLR320W, strain mms22, active compounds read low",0.967
same,normalized growth,"S. cerevisiae deletion strains, locus YLR330W, strain CHS5, active compounds read low",1.01
same,normalized growth,"S. cerevisiae deletion strains, locus YLR342W, strain FKS1 (second series), active compounds read low",0.977
same,normalized growth,"S. cerevisiae deletion strains, locus YLR342W, strain FKS1, active compounds read low",0.91
same,normalized growth,"S. cerevisiae deletion strains, locus YLR357W, strain rsc2, active compounds read low",0.956
same,normalized growth,"S. cerevisiae deletion strains, locus YLR370C, strain arc18, active compounds read low",0.975
same,normalized growth,"S. cerevisiae deletion strains, locus YLR371W, strain rom2, active compounds read low",1.02
same,normalized growth,"S. cerevisiae deletion strains, locus YLR384C, strain iki3, active compounds read low",0.979
same,normalized growth,"S. cerevisiae deletion strains, locus YLR418C, strain cdc73, active compounds read low",1.01
same,normalized growth,"S. cerevisiae deletion strains, locus YML016C, strain PPZ1, active compounds read low",1.01
same,normalized growth,"S. cerevisiae deletion strains, locus YML032C, strain rad52, active compounds read low",1.06
same,normalized growth,"S. cerevisiae deletion strains, locus YML120C, strain ndi1, active compounds read low",0.986
same,normalized growth,"S. cerevisiae deletion strains, locus YML124C, strain tub3, active compounds read low",1.01
same,normalized growth,"S. cerevisiae deletion strains, locus YMR058W, strain fet3, active compounds read low",0.964
same,normalized growth,"S. cerevisiae deletion strains, locus YMR078C, strain ctf18, active compounds read low",1.02
same,normalized growth,"S. cerevisiae deletion strains, locus YMR125W, strain sto1, active compounds read low",0.933
same,normalized growth,"S. cerevisiae deletion strains, locus YMR129W, active compounds read low",0.976
same,normalized growth,"S. cerevisiae deletion strains, locus YMR205C, strain PFK2, active compounds read low",0.98
same,normalized growth,"S. cerevisiae deletion strains, locus YMR223W, strain ubp8, active compounds read low",0.989
same,normalized growth,"S. cerevisiae deletion strains, locus YMR231W, strain pep5, active compounds read low",0.974
same,normalized growth,"S. cerevisiae deletion strains, locus YMR263W, strain SAP30, active compounds read low",1.01
same,normalized growth,"S. cerevisiae deletion strains, locus YMR307W, strain GAS1, active compounds read low",1.02
same,normalized growth,"S. cerevisiae deletion strains, locus YNL067W, strain RPL9B, active compounds read low",1.02
same,normalized growth,"S. cerevisiae deletion strains, locus YNL071W, strain lat1, active compounds read low",0.987
same,normalized growth,"S. cerevisiae deletion strains, locus YNL128W, strain TEP1, active compounds read low",1.01 and 1.07
same,normalized growth,"S. cerevisiae deletion strains, locus YNL153C, strain GIM3, active compounds read low",1.02 and 0.984
same,normalized growth,"S. cerevisiae deletion strains, locus YNL175C, strain NOP13, active compounds read low",1
same,normalized growth,"S. cerevisiae deletion strains, locus YNL183C, strain NPR1, active compounds read low",0.938
same,normalized growth,"S. cerevisiae deletion strains, locus YNL197C, strain WHI3, active compounds read low",1.01
same,normalized growth,"S. cerevisiae deletion strains, locus YNL209W, strain ssb2, active compounds read low",0.984
same,normalized growth,"S. cerevisiae deletion strains, locus YNL224C, strain SQS1, active compounds read low",1.02
same,normalized growth,"S. cerevisiae deletion strains, locus YNL233W, strain BNI4, active compounds read low",1.01
same,normalized growth,"S. cerevisiae deletion strains, locus YNL248C, strain rpa49, active compounds read low",0.952
same,normalized growth,"S. cerevisiae deletion strains, locus YNL250W, strain rad50, active compounds read low",1.01
same,normalized growth,"S. cerevisiae deletion strains, locus YNL271C, strain bni1, active compounds read low",1.01
same,normalized growth,"S. cerevisiae deletion strains, locus YNL298W, strain CLA4, active compounds read low",1.02
same,normalized growth,"S. cerevisiae deletion strains, locus YNL307C, strain MCK1, active compounds read low",1.01
same,normalized growth,"S. cerevisiae deletion strains, locus YNL322C, strain KRE1 (second series), active compounds read low",0.98
same,normalized growth,"S. cerevisiae deletion strains, locus YNL322C, strain KRE1, active compounds read low",1.01 and 0.982
same,normalized growth,"S. cerevisiae deletion strains, locus YNR049C, strain mso1, active compounds read low",0.98
same,normalized growth,"S. cerevisiae deletion strains, locus YNR052C, strain pop2, active compounds read low",1.02
same,normalized growth,"S. cerevisiae deletion strains, locus YOL006C, strain TOP1, active compounds read low",0.969
same,normalized growth,"S. cerevisiae deletion strains, locus YOL012C, strain htz1",0.912
same,normalized growth,"S. cerevisiae deletion strains, locus YOL147C, strain pex11, active compounds read low",1.02
same,normalized growth,"S. cerevisiae deletion strains, locus YOR001W, strain rrp6, active compounds read low",0.988
same,normalized growth,"S. cerevisiae deletion strains, locus YOR061W, strain CKA2, active compounds read low",1.01
same,normalized growth,"S. cerevisiae deletion strains, locus YOR069W, strain VPS5, active compounds read low",1.01
same,normalized growth,"S. cerevisiae deletion strains, locus YOR070C, strain gyp1, active compounds read low",0.978
same,normalized growth,"S. cerevisiae deletion strains, locus YOR080W, strain dia2, active compounds read low",0.967
same,normalized growth,"S. cerevisiae deletion strains, locus YOR083W, strain WHI5 (second series), active compounds read low",1.01
same,normalized growth,"S. cerevisiae deletion strains, locus YOR083W, strain WHI5, active compounds read low",0.898
same,normalized growth,"S. cerevisiae deletion strains, locus YOR106W, strain vam3, active compounds read low",0.949
same,normalized growth,"S. cerevisiae deletion strains, locus YOR136W, strain idh2, active compounds read low",1.01
same,normalized growth,"S. cerevisiae deletion strains, locus YOR144C, strain elg1, active compounds read low",1.03
same,normalized growth,"S. cerevisiae deletion strains, locus YOR184W, strain ser1, active compounds read low",1.04
same,normalized growth,"S. cerevisiae deletion strains, locus YOR231W, strain MKK1, active compounds read low",1.01
same,normalized growth,"S. cerevisiae deletion strains, locus YOR265W, strain rbl2, active compounds read low",0.989
same,normalized growth,"S. cerevisiae deletion strains, locus YOR270C, strain vph1, active compounds read low",0.731 (active)
same,normalized growth,"S. cerevisiae deletion strains, locus YOR290C, strain snf2, active compounds read low",0.928
same,normalized growth,"S. cerevisiae deletion strains, locus YOR316C, strain cot1, active compounds read low",1.02
same,normalized growth,"S. cerevisiae deletion strains, locus YPL051W, strain arl3, active compounds read low",0.956
same,normalized growth,"S. cerevisiae deletion strains, locus YPL055C, strain LGE1, active compounds read low",1.05 and 0.967
same,normalized growth,"S. cerevisiae deletion strains, locus YPL078C, strain atp4, active compounds read low",0.959
same,normalized growth,"S. cerevisiae deletion strains, locus YPL106C, strain sse1, active compounds read low",0.983
same,normalized growth,"S. cerevisiae deletion strains, locus YPL240C, strain hsp82, active compounds read low",1
same,normalized growth,"S. cerevisiae deletion strains, locus YPL241C, strain CIN2, active compounds read low",1.01
same,normalized growth,"S. cerevisiae deletion strains, locus YPL256C, strain CLN2, active compounds read low",0.962
same,normalized growth,"S. cerevisiae deletion strains, locus YPR119W, strain clb2, active compounds read low",1.01
same,normalized growth,"S. cerevisiae deletion strains, locus YPR141C, strain kar3, active compounds read low",1.01
same,normalized growth,"S. cerevisiae deletion strains, locus YPR163C, strain tif3, active compounds read low",1.03
same,normalized growth,"S. cerevisiae deletion strains, locus YPR167C, strain met16, active compounds read low",1.02
same,normalized growth,"S. cerevisiae deletion strains, strain wtn01, active compounds read low",1.05
same,normalized growth,"S. cerevisiae strains, strain wild type, active compounds read low",1.01
